The values that follow come from PubChem BioAssay.

A number with no mark means an inactive call.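 Rule for the calls: active = Her2 level under about 52% in both replicate screens, with viability over 70% of control (limit read from the data); inconclusive = Her2 under the limit in one screen only, or viability under 70%; inactive = Her2 level above the set limit.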

The target in the experiment is Receptor tyrosine-protein kinase erbB-2 (Homo sapiens) (UniProt P04626). The experiment is described as follows: Her2 expression decrease, cell viability multiplex – SKBR3 breast tumor cells, AlphaScreen, ATP viability, primary screen (AID 461). To be noted: 18-24 h, at 10 µM, stronger effect = lower value. On the technique in general: Alpha assays give light when donor and acceptor beads are brought close together.
Chain of Receptor tyrosine-protein kinase erbB-2 (Homo sapiens) (P04626 whole entry, looked up): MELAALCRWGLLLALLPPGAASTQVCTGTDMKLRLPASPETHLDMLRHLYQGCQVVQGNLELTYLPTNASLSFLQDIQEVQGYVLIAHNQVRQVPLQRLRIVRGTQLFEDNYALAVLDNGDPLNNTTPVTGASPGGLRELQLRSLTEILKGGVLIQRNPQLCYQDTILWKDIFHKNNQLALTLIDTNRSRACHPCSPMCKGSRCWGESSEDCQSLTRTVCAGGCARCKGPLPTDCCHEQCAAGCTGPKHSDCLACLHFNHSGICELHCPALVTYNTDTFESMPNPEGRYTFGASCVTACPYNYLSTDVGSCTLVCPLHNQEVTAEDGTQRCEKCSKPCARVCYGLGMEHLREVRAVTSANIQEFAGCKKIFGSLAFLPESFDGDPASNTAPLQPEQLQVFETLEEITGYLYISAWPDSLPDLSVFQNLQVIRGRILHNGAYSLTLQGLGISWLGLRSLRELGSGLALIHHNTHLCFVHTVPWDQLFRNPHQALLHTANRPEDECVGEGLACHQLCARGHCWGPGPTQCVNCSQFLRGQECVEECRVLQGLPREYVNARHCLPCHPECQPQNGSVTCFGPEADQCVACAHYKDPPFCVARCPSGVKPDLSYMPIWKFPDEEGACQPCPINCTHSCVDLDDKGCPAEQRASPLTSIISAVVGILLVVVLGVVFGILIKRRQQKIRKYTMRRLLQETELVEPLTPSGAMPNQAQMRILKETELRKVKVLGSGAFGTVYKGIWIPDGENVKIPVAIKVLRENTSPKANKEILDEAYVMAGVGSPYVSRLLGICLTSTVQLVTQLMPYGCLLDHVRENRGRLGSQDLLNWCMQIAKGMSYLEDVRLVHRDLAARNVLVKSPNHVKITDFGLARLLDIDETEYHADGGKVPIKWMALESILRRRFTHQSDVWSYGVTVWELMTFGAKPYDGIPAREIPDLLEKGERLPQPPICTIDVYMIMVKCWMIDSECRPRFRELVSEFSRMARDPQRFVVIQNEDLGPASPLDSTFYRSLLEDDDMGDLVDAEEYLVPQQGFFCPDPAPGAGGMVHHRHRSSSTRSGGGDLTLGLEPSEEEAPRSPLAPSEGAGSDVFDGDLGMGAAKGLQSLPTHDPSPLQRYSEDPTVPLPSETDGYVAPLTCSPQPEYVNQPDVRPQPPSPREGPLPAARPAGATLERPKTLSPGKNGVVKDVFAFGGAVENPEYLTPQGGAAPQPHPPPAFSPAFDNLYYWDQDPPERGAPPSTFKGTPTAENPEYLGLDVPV
Regarding `CC(C)(C)OC(=O)N1CC=C2C(C#N)=C(N)C(C#N)(C#N)[C@H](c3cccnc3)[C@H]2C1`, the Her2 level was 100%. Next, `COc1cccc(N(C(=O)c2ccco2)C(C(=O)NC2CCCC2)c2ccc(N(C)C)cc2)c1` (stereo unspecified): 92.5%; `CCOC(=O)C1(C(=O)OCC)C(c2ccccc2)CC(O)N1C(C)=O` (stereo unspecified): 95%; `Cc1cccc(NC(=O)c2cnc3sccn3c2=O)n1`: 98.5%. For the compound `CCCn1c(SCC(=O)Nc2nnc(-c3ccccc3)s2)nnc1-c1ccccn1`, the Her2 level was 112%.

For `COc1ccc(-c2c3c(=O)n(C)c(=O)n(C)c3cn2-c2cccc(OC)c2)cc1`, the Her2 level was 97%.

Turning to `CCOC(=O)C1CCN(Cc2ccc(C(=O)OC)cc2)CC1`, the Her2 level is 106%.

As to `O=C1c2ccccc2C(Nc2ccc3c(c2)OCCO3)N1Cc1ccco1` (stereo unspecified), the Her2 level is 112%. For `COc1cc(/C=N/n2c(C)nnc2C)cc(OC)c1OC`, the Her2 level is 95%.

For the compound `Cc1cccc(N(C)C(=O)c2cc3cc4ccc(C)cc4nc3o2)c1`, the Her2 level is 73.5%. To `Cc1cc(NC(=O)CSc2nccn2-c2ccc(Cl)cc2)no1` belongs 103%; to `Cc1ccc2[nH]c(=O)c(CN(CCCO)S(=O)(=O)c3c(C)ccc4nsnc34)cc2c1`, 92.5%; to `Cc1ccc(S(=O)(=O)C2(C(=O)N3CCCCCC3)CC2)cc1`, 83%.

As for `COc1cc(CN2CCSCC2)cc(OC)c1OC`, the Her2 level was 150%. Take `CCOc1ccc(-c2nc(S(=O)(=O)c3ccccc3)c(NCc3cccnc3)o2)cc1`: the Her2 level is 94%.

For the compound `CC(=O)Nc1ccc(NS(=O)(=O)c2ccc(Cl)c(C(=O)O)c2)cc1`, the Her2 level was 108%.
